Results taken from publication PMC7862700, “An all-to-all approach to the identification of sequence-specific readers for epigenetic DNA modifications on cytosine”.

Experiments:
Test in all cases: DAPPL (digital affinity profiling via proximity ligation, sequencing); 10 mM Tris-HCl pH 7.5, 50 mM NaCl, 1 mM DTT, 4% glycerol, room temperature, 30 min; GST-TFs on glutathione beads, 16-mer random dsDNA library, 0.1% formaldehyde crosslink after washing; high values mean tight binding
FEV = target: T1, FEV (Homo sapiens, UniProt Q99581 1-238); conditions: protein: recombinant; tags: N-terminal GST; dsDNA, one strand shown
T1 sequence: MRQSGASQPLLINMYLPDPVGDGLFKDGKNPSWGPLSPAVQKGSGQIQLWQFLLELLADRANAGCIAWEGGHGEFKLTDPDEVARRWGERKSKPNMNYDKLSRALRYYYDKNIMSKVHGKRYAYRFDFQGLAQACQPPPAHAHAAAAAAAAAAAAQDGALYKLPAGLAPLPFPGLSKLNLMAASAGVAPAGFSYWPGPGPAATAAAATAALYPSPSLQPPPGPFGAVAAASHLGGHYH
Method in brief: (§1)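 Pools of DNA-barcoded human transcription factors, expressed in yeast as GST fusions on glutathione beads and combined with a tag-only sample, were incubated with 200 nmole of a 16-mer random double-stranded DNA library. Incubation took 30 min at room temperature in Tris/NaCl/DTT/glycerol buffer and was followed by washing, 0.1% formaldehyde crosslinking, proximity ligation (BsaI/T4 ligase, 1 h, 37 °C), PCR amplification and sequencing on an Illumina NextSeq500. Binding signal is the ratio of a hexamer's read frequency for a factor to its frequency for the tag-only sample.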

ETV5 = ETV5 (Homo sapiens, UniProt P41161 1-510); conditions: protein: recombinant; tags: N-terminal GST; dsDNA, one strand shown
Chain of ETV5 (P41161 whole entry): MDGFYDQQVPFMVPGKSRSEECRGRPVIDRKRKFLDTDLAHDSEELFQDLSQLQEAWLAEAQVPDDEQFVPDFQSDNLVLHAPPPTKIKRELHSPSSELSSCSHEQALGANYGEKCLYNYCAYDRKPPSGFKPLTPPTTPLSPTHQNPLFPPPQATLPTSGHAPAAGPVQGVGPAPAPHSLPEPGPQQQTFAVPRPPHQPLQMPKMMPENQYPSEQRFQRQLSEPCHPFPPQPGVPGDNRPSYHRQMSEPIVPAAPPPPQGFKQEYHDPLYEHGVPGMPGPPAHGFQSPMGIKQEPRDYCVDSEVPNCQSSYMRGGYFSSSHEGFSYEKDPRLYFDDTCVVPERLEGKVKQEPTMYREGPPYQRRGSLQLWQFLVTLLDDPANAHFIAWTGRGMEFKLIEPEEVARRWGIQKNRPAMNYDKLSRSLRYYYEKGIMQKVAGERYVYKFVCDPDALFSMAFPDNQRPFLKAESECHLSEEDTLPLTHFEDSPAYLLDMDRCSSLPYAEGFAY
Method in brief: as §1

HSF1 = HSF1 (Homo sapiens, UniProt Q00613 1-529); conditions: protein: recombinant; tags: N-terminal GST; chain copies: 3; dsDNA, one strand shown
Chain of HSF1 (Q00613 whole entry): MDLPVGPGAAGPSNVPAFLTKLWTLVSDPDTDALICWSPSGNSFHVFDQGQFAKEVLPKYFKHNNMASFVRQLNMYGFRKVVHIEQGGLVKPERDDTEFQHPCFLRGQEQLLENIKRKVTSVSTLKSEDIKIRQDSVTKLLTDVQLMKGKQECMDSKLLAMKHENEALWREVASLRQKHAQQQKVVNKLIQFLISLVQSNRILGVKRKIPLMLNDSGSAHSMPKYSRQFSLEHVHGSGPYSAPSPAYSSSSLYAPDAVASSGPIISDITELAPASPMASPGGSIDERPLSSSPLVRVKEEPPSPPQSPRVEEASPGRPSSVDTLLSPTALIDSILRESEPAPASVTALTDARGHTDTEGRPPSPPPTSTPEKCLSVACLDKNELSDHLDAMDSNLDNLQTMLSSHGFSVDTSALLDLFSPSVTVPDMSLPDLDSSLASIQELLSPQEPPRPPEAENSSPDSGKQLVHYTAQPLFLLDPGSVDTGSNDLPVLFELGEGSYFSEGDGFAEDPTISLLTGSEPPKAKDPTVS
Method in brief: as §1

SPIC = target: T2, SPIC (Homo sapiens, UniProt Q8N5J4 1-248); conditions: protein: recombinant; tags: N-terminal GST; dsDNA, one strand shown
T2 sequence: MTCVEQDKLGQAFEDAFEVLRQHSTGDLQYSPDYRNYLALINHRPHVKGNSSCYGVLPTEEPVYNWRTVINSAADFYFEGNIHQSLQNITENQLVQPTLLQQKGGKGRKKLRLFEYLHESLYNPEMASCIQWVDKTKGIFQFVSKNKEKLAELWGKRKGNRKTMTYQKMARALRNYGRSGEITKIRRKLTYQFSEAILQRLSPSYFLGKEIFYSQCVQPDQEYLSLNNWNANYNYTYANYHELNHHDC
Method in brief: as §1

ELF4 = ELF4 (Homo sapiens, UniProt Q99607 1-663); conditions: protein: recombinant; tags: N-terminal GST; dsDNA, one strand shown
Chain of ELF4 (Q99607 whole entry): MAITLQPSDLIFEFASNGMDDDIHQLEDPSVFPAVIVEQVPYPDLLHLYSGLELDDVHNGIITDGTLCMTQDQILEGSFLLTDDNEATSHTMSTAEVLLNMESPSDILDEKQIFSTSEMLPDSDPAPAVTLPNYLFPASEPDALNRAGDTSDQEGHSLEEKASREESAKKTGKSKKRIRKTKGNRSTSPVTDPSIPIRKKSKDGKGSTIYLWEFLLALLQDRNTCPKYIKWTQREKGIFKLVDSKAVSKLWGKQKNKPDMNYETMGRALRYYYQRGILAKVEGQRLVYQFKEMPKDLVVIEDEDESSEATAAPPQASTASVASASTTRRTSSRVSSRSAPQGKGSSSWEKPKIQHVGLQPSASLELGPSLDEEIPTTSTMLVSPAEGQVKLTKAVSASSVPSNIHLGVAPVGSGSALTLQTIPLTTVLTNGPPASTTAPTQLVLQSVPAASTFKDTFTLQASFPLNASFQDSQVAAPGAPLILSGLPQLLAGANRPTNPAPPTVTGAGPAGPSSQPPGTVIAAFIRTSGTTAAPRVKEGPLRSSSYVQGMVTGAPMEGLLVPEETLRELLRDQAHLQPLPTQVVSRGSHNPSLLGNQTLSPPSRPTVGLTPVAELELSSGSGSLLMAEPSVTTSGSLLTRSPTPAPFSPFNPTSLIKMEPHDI
Method in brief: as §1

ELK4 = target: T3, ELK4 (Homo sapiens, UniProt P28324-2 1-405); conditions: protein: recombinant; tags: N-terminal GST; dsDNA, one strand shown
T3 sequence: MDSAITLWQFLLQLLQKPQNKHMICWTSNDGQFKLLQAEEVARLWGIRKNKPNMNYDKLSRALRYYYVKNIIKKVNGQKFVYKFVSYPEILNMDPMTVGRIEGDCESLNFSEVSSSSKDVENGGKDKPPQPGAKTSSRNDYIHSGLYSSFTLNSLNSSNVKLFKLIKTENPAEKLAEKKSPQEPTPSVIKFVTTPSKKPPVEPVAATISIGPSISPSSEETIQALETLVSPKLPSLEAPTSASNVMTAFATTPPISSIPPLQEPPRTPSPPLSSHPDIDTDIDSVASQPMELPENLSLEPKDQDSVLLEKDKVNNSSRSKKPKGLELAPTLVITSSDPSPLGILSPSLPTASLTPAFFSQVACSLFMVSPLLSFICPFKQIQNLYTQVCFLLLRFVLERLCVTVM
Method in brief: as §1

ETV2 = target: T4, ETV2 (Homo sapiens, UniProt O00321 1-342); conditions: protein: recombinant; tags: N-terminal GST; dsDNA, one strand shown
T4 sequence: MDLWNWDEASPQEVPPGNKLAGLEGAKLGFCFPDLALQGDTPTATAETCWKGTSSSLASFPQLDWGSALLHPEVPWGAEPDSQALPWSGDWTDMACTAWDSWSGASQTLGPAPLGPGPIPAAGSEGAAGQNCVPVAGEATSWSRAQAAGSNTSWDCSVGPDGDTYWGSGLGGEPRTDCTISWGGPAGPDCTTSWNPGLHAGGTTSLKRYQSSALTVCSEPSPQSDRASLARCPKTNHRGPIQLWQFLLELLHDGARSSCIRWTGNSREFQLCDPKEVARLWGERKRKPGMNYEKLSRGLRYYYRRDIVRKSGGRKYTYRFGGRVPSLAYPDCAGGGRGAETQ
Method in brief: as §1

ELF3 = target: T5, ELF3 (Homo sapiens, UniProt P78545 1-371); conditions: protein: recombinant; tags: N-terminal GST; dsDNA, one strand shown
T5 sequence: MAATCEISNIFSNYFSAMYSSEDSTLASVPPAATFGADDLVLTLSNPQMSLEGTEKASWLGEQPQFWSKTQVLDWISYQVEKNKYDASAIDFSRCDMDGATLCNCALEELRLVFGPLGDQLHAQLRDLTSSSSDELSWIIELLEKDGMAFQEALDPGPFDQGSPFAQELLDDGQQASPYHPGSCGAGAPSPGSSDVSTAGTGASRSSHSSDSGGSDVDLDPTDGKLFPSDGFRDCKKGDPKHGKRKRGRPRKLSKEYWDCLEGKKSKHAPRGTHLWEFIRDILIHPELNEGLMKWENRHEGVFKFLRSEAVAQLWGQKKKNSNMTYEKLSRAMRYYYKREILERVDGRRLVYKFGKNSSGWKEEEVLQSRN
Method in brief: as §1

CRX = CRX (Homo sapiens, UniProt O43186 1-299); conditions: protein: recombinant; tags: N-terminal GST; dsDNA, one strand shown
Chain of CRX (O43186 whole entry): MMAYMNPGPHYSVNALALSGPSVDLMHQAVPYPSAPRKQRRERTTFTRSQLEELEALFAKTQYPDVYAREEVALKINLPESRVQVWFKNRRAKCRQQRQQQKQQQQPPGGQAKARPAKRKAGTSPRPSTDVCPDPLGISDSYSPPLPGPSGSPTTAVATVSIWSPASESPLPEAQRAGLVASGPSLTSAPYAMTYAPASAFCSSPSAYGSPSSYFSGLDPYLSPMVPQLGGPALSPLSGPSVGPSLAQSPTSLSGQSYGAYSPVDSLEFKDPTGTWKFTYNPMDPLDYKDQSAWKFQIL
Method in brief: as §1

ETV1 = ETV1 (Homo sapiens, UniProt P50549 1-477); conditions: protein: recombinant; tags: N-terminal GST; dsDNA, one strand shown
Chain of ETV1 (P50549 whole entry): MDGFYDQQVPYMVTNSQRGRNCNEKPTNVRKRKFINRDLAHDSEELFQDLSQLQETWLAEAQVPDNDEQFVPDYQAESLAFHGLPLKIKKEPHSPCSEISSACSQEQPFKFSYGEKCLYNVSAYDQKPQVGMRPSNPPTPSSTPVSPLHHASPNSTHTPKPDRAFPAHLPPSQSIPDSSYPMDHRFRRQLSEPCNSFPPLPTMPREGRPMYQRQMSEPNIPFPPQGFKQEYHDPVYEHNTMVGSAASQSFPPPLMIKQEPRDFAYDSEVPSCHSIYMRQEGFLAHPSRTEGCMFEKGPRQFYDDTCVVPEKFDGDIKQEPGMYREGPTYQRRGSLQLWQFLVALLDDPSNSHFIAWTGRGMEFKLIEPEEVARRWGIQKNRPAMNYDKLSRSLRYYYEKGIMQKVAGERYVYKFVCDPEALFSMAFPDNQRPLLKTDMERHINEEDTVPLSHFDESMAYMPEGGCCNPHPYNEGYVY
Method in brief: as §1

Sequence | binding signal (FEV) | binding signal (ETV5) | binding signal (HSF1) | binding signal (SPIC) | binding signal (ELF4) | binding signal (ELK4) | binding signal (ETV2) | binding signal (ELF3) | binding signal (CRX) | binding signal (ETV1)
AAACAT | 1.45 fold enrichment (6-mer frequency, TF over GST control) | 1.57 fold enrichment (6-mer frequency, TF over GST control) | 1.48 fold enrichment (6-mer frequency, TF over GST control) | 1.53 fold enrichment (6-mer frequency, TF over GST control) | 1.53 fold enrichment (6-mer frequency, TF over GST control) | 1.49 fold enrichment (6-mer frequency, TF over GST control) | 1.53 fold enrichment (6-mer frequency, TF over GST control) | 1.53 fold enrichment (6-mer frequency, TF over GST control) | 1.32 fold enrichment (6-mer frequency, TF over GST control) | 1.43 fold enrichment (6-mer frequency, TF over GST control)
ATTGGT | 1.21 fold enrichment (6-mer frequency, TF over GST control) | 1.29 fold enrichment (6-mer frequency, TF over GST control) | 1.12 fold enrichment (6-mer frequency, TF over GST control) | 1.24 fold enrichment (6-mer frequency, TF over GST control) | 1.27 fold enrichment (6-mer frequency, TF over GST control) | 1.19 fold enrichment (6-mer frequency, TF over GST control) | 1.01 fold enrichment (6-mer frequency, TF over GST control) | 1.14 fold enrichment (6-mer frequency, TF over GST control) | 1.2 fold enrichment (6-mer frequency, TF over GST control) | 1.29 fold enrichment (6-mer frequency, TF over GST control)
AGATCC | 1.14 fold enrichment (6-mer frequency, TF over GST control) | 1.14 fold enrichment (6-mer frequency, TF over GST control) | 1.11 fold enrichment (6-mer frequency, TF over GST control) | 1.16 fold enrichment (6-mer frequency, TF over GST control) | 1.14 fold enrichment (6-mer frequency, TF over GST control) | 1.17 fold enrichment (6-mer frequency, TF over GST control) | 1.06 fold enrichment (6-mer frequency, TF over GST control) | 1.06 fold enrichment (6-mer frequency, TF over GST control) | 1.11 fold enrichment (6-mer frequency, TF over GST control) | 1.14 fold enrichment (6-mer frequency, TF over GST control)
TTACAA | 1.12 fold enrichment (6-mer frequency, TF over GST control) | 1.1 fold enrichment (6-mer frequency, TF over GST control) | 1.31 fold enrichment (6-mer frequency, TF over GST control) | 1.12 fold enrichment (6-mer frequency, TF over GST control) | 1.12 fold enrichment (6-mer frequency, TF over GST control) | 1.24 fold enrichment (6-mer frequency, TF over GST control) | 1.09 fold enrichment (6-mer frequency, TF over GST control) | 1.22 fold enrichment (6-mer frequency, TF over GST control) | 1.77 fold enrichment (6-mer frequency, TF over GST control) | 1.18 fold enrichment (6-mer frequency, TF over GST control)
CCCGCC | 1.5 fold enrichment (6-mer frequency, TF over GST control) | 1.31 fold enrichment (6-mer frequency, TF over GST control) | 1.17 fold enrichment (6-mer frequency, TF over GST control) | 1.67 fold enrichment (6-mer frequency, TF over GST control) | 1.66 fold enrichment (6-mer frequency, TF over GST control) | 1.43 fold enrichment (6-mer frequency, TF over GST control) | 1.6 fold enrichment (6-mer frequency, TF over GST control) | 1.45 fold enrichment (6-mer frequency, TF over GST control) | 1.21 fold enrichment (6-mer frequency, TF over GST control) | 1.5 fold enrichment (6-mer frequency, TF over GST control)
AACAAT | 1.29 fold enrichment (6-mer frequency, TF over GST control) | 1.29 fold enrichment (6-mer frequency, TF over GST control) | 1.48 fold enrichment (6-mer frequency, TF over GST control) | 1.26 fold enrichment (6-mer frequency, TF over GST control) | 1.32 fold enrichment (6-mer frequency, TF over GST control) | 1.27 fold enrichment (6-mer frequency, TF over GST control) | 1.31 fold enrichment (6-mer frequency, TF over GST control) | 1.56 fold enrichment (6-mer frequency, TF over GST control) | 1.24 fold enrichment (6-mer frequency, TF over GST control) | 1.36 fold enrichment (6-mer frequency, TF over GST control)
TCATTT | 1.38 fold enrichment (6-mer frequency, TF over GST control) | 1.4 fold enrichment (6-mer frequency, TF over GST control) | 1.14 fold enrichment (6-mer frequency, TF over GST control) | 1.41 fold enrichment (6-mer frequency, TF over GST control) | 1.34 fold enrichment (6-mer frequency, TF over GST control) | 1.37 fold enrichment (6-mer frequency, TF over GST control) | 1.5 fold enrichment (6-mer frequency, TF over GST control) | 1.24 fold enrichment (6-mer frequency, TF over GST control) | 1.16 fold enrichment (6-mer frequency, TF over GST control) | 1.41 fold enrichment (6-mer frequency, TF over GST control)
ACCGAT | 1.06 fold enrichment (6-mer frequency, TF over GST control) | 1.08 fold enrichment (6-mer frequency, TF over GST control) | 1.14 fold enrichment (6-mer frequency, TF over GST control) | 1.33 fold enrichment (6-mer frequency, TF over GST control) | 1.24 fold enrichment (6-mer frequency, TF over GST control) | 1.15 fold enrichment (6-mer frequency, TF over GST control) | 1.19 fold enrichment (6-mer frequency, TF over GST control) | 1.22 fold enrichment (6-mer frequency, TF over GST control) | 1.24 fold enrichment (6-mer frequency, TF over GST control) | 1.12 fold enrichment (6-mer frequency, TF over GST control)
